In the library only some 0.89% were active in any assay of this set; here they are far more common.
CtBP-E1A inh: inhibitors of CtBP/E1A interaction; AlphaScreen GST-E1A/His-CtBP binding, 1536-well; active compounds read low; AID 651724; actives 0.49% (n = 340,000); activity change, % (no concentration beside the values); in the data active = activity change below about -65%; inconclusive = mostly about -30% to -63%
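Homogeneous bead-based format: GST-tagged E1A captured on glutathione donor beads, His-tagged CtBP on nickel acceptor beads; compounds precede bead addition by 2 h at 37 °C.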
L3MBTL1 block: L3MBTL1 (human) inhibition; Q9Y468; AlphaScreen L3MBTL1–H3K9me1 peptide binding; Potency, µM (doses to about 57.1 µM), most hits filed as inhibitors; actives 0.66% (n = 230,000); AID 485360; note: nearly all actives have a fitted effect of over 60% in size
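Read-out is AlphaScreen signal from streptavidin donor and nickel chelate acceptor beads (10 ug/mL final each) bridging L3MBTL1 (50 nM) and biotinylated K9-monomethylated H3(1-15) peptide (75 nM), after 30 min compound exposure at room temperature.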
Six1-Eya2 inh: Six1/Eya2 interaction inhibition; actives 0.56% (n = 360,000); Q15475+O00167; activity change, % (test concentration not listed); AlphaScreen GST-Six1/His-Eya2 binding, biochemical; active compounds read low; in the data active = activity change below about -65%; inconclusive = mostly about -30% to -63%
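GST-Six1 + His-Eya2 (5X stock: 250/500 nM); Tris pH 8.0, 300 mM NaCl, 0.05% BSA, 0.02% Tween 20; GSH donor/Ni acceptor beads; 1 h 37 °C dark; AlphaScreen readout.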
Eya2 phos inh: blocks the phosphatase activity of human Eya2. O00167. Potency, µM (top dose mostly 76.9 µM), usual class: inhibitors. AID 488837. actives 0.006% (n = 330,000). recombinant Eya2, OMFP fluorescence dephosphorylation (OMFP is methylfluorescein phosphate)
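Eya2 (0.2 uM) preincubated 10 min at ambient with compound, then OMFP substrate added at 50 uM; 10 min reaction in 50 mM HEPES pH 7.5, 50 mM NaCl, 5 uM MgCl2, 0.05% BSA, 1 mM DTT. Fluorescence read at Ex 485/Em 525 nm.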
MBNL1-CUG inh: blocks human MBNL1 binding to CUG repeat RNA; TR-FRET MBNL1-His/biotin-(CUG)12 binding, 665/545 ratio; Potency, µM (top dose mostly 57.5 µM), actives largely listed as inhibitors; actives 0.036% (n = 280,000); AID 2675; active = well fitted inhibition curve with a large enough effect in the signal ratio, with a control signal flat, not every such curve was filed as active; inconclusive = small, poorly fitted or top-dose-only effect, or effect the other way, or a change in a side signal; inactive = no such curve, though single readings can be large or run the other way; the % refers to the signal ratio
Target sequence (Q9NR56 whole entry, looked up): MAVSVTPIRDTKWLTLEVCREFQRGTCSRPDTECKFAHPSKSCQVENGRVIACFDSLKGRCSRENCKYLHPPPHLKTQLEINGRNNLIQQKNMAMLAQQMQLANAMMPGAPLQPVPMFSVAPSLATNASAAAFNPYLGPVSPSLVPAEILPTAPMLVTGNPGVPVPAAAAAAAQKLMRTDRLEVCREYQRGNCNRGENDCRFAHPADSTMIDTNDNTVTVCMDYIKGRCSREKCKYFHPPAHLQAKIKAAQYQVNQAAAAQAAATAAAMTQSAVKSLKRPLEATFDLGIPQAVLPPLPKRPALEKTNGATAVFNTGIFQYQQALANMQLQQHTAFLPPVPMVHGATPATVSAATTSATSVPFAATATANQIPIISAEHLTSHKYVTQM
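His-tagged MBNL1 binding to biotinylated (CUG)12 RNA was measured by TR-FRET using terbium anti-His antibody (0.055 ng/ul final) and streptavidin-XL665 (5 nM final). Compounds were titrated 92 nM to 58 uM; 60 min at room temperature.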
CBFb RUNX1 block: CBF-beta/RUNX1 interaction disruption; AID 1477; 230,000 tested, under 10 active; Potency, µM (doses to about 59.8 µM), actives largely listed as inhibitors; AlphaScreen CBFb-His/RUNX1-biotin binding, biochemical; Q01196+Q13951
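His-tagged CBF-beta and biotinylated RUNX1 (30 nM each) were premixed 20 min at room temperature, exposed to compound for 15 min, then given nickel-chelate and streptavidin AlphaScreen beads (50 ng each). After 90 min, AlphaScreen signal was read.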
Hits are given with their value; 0 = inactive; ? = inconclusive; - = no result given; [ ] = dose if it differs, or a comment. Unless noted, calls come from the whole dose curve; as a rule, active = well fitted curve in the direction sought with a large enough effect; inconclusive = small, poorly fitted or top-dose-only effect, or another doubt; inactive = no such curve, though single readings can be large; an effect the other way counts as inactive or inconclusive.

SMILES	CtBP-E1A inh	L3MBTL1 block	Six1-Eya2 inh	Eya2 phos inh	MBNL1-CUG inh	CBFb RUNX1 block
COc1ccc(NS(=O)(=O)c2cccc(C(=O)NNC(=O)c3ccc(=O)[nH]c3)c2)cc1	-	0	0	0	-	-
COc1ccc(-c2nc3ccccn3c2NC2CCCCC2)cc1SC1CCCCC1	0	0	0	0	-	-
CCOc1cc2nc(-c3ccc(OC)c(OC)c3)nc(NCCCN3CCOCC3)c2cc1OC	-88.2	-	-91.0	0	0	0
COc1ccc(CCN(C)CCCOc2ccc(S(=O)(=O)c3[nH]c4ccccc4c3C(C)C)cc2)cc1OC	-	-	-	-	-	0
O=C(CNC(=O)c1ccccc1Br)N/N=C\c1cc([N+](=O)[O-])cc(Br)c1O	-72.8	-	?	0	?	-
COc1ccc(/C=C/CN2CCC(CO)(Cc3ccccc3Cl)CC2)cc1	0	?	0	0	0	0
CC(=O)Nc1ccn(C2OC(C(COC(C)=O)NC(=O)C(Cc3ccccc3)NC(=O)OC(C)(C)C)C(OC(C)=O)C2OC(C)=O)c(=O)n1 (stereo not drawn)	-	-	-	-	-	0
O=C(N/N=C/c1sc(=O)[nH]c1-[n+]1ccccc1)c1ccccc1[O-]	0	0	0	0	-	0
COc1ccc(C2C=C(C34CC5CC(CC(C5)C3)C4)NC(=S)N2)cc1 (stereo not drawn)	0	0	0	0	?	0
O=C(CCC(=O)Nc1ccc(Br)cc1)N/N=C/c1cc([N+](=O)[O-])ccc1O	0	0	0	0	0	0
CCOC(=O)C1CCCN(C(=O)CCNS(=O)(=O)c2cc(Br)cnc2N)C1 (stereo not drawn)	0	-	0	0	0	-
O=C(COC(=O)c1ccc(CO)cc1)Nc1ccc(OC(F)F)cc1	0	0	0	0	0	0
COc1cccc(/C=N/NC(=O)CNC(=O)c2cccs2)c1O	-89	-	-85	0	0	0
CC(C)CN(C(=O)c1cccc(S(=O)(=O)N2CCN(Cc3ccccc3)CC2)c1)C1CCS(=O)(=O)C1 (stereo not drawn)	0	0	0	0	-	-
O=C(NNc1c2ccccc2nc2ccccc12)c1ccc(O)cc1O	-84.1	?	-83.6	0	?	-
O=C(CN1CCCC1)N/N=C/c1c(O)ccc2ccccc12	-91.3	?	-90.2	0	?	-
CCN(CC)c1ccc(/C=C2/C(=O)c3ccc(C(=O)O)cc3C2=O)cc1	0	25.1µM	0	0	-	?
CN(CC1CCCO1)S(=O)(=O)c1ccc(C(=O)Nc2nc(-c3ccccn3)cs2)cc1 (stereo not drawn)	-92	32µM	?	0	0	-
CCOC(=O)c1c(C)[nH]c(C(=O)N/N=C/c2cccc(OC)c2)c1C	0	0	0	0	0	0
Cc1nc2c(=O)[nH]c(=S)[nH]c2[nH]c1=O	0	-	-66	-	-	-
COc1ccc(S(=O)(=O)c2c(N)n(Cc3ccco3)c3nc4ccccc4nc23)cc1	0	28µM	?	0	0	0
CC(OC(=O)[C@@H]1CCCN1C(=O)c1cccs1)C(=O)Nc1cccc([N+](=O)[O-])c1 (stereo partly drawn)	0	0	0	0	-	-
Cc1c(F)cccc1NC(=O)CCCCCC1NC(=O)NC1C (stereo not drawn)	0	-	0	0	0.28µM	-
CN(C1=C(N2CCOCC2)C(=O)c2ccccc2C1=O)c1ccccc1	?	25µM	-82	0	-	-
CC(C)C[C@@H](COCc1ccc([N+](=O)[O-])cc1)N1CCN(C(=O)c2ccc(C(F)(F)F)cc2)CCC1=O	-90	-	-69	-	-	-
SMILES	CtBP-E1A inh	L3MBTL1 block	Six1-Eya2 inh	Eya2 phos inh	MBNL1-CUG inh	CBFb RUNX1 block
Oc1c(C(c2ccc(Cl)cc2)N2CCCC2)cc(Cl)c2cccnc12 (stereo not drawn)	-	?	?	0	0	?
O=c1[nH]cnc2nn(-c3ccccc3)nc12	-65	0	?	0	0	0
N#Cc1c(N)nc(SC2CCCCC2=O)c(C#N)c1-c1ccco1 (stereo not drawn)	?	-	-66	-	-	-
O=C(Cn1cncn1)N/N=C/c1cc([N+](=O)[O-])ccc1O	-	?	-91	0	?	-
C=C1c2cccc(O)c2C(O)=C2C(=O)[C@]3(O)C(O)=C(C(N)=O)C(=O)[C@@H](N(C)C)[C@@H]3[C@@H](O)[C@H]12	?	0.89µM	?	0	0	-
CCOc1ccccc1/C=N/NC(=O)c1cccc(S(=O)(=O)N(CC)CC)c1	0	0	0	0	0	0
O=C(N/N=C/c1cccnc1)c1cccc(Cl)c1	0	-	0	0	0	-
CCN(CC(=O)Nc1ccccc1C(F)(F)F)C(=O)C1CC(=O)N(Cc2ccccc2)C1 (stereo not drawn)	0	0	-85.8	0	-	-
Cc1cc2c(SCC(=O)Nc3cccc(O)c3)ncnc2s1	0	-	0	-	-	-
COC(C)=O	-	-	-	-	-	0
Cn1c(=O)c2cc(S(=O)(=O)NCCC(=O)N3CC=C(c4ccccc4)CC3)ccc2n(C)c1=O	-86	0	?	0	0	0
Cc1ccc(C=Nc2ccc(N(C)C)cc2)o1	-68	?	?	0	?	?
O=C(CN1CCN(c2ccc(F)cc2)CC1)Nc1ccc(S(=O)(=O)N2CCOCC2)cc1	0	-	0	0	0	-
C/C(=N\NC(=O)c1ccccc1-n1cccc1)c1ccccn1	?	-	-92.1	-	-	-
O=C(N/N=C/c1cc([N+](=O)[O-])ccc1O)C1CCCCC1	-73	0	-74	0	0	-
Nc1nc2c(c(=O)[nH]1)N=C(CNc1ccc(C(=O)NC(CCC(=O)O)C(=O)O)cc1)CN2 (stereo not drawn)	-	-	-	-	-	0
CC(=O)NC(c1ccc(C(C)C)cc1)c1ccc2cccnc2c1O (stereo not drawn)	?	0	?	0	0	-
O=C(C=Cc1ccc2c(c1)OCO2)c1ccccc1	0	-	0	-	-	-
Oc1ccccc1/C=N/NC(=S)NCCc1ccccc1	-65	-	?	0	0	-
CC(=O)c1c2c3c(cccc3n(C)c1=O)C(=O)c1ccccc1-2	-	?	0	0	?	-
CC1=C(C(=O)N(C(C)C)C(C)C)CC(CC(=O)NC(c2ccccc2)c2ccccc2)C(=O)N1Cc1ccc(C(C)(C)C)cc1 (stereo not drawn)	0	-	0	-	-	-
Cc1cc(NC(=O)CSc2nnc(CNC(=O)c3c(F)cccc3F)o2)no1	-80	-	?	0	0	-
COc1ccc(OCCCC(=O)Nc2nc(-c3ccccn3)cs2)cc1	0	?	0	0	0	-
COc1ccc(N2C(=O)CC(N(CCc3ccccc3)C(=O)c3ccccc3)C2=O)cc1 (stereo not drawn)	-69.6	0	0	0	0	0
COc1cc2[nH]c(=S)nc(NCCCOC(C)C)c2cc1OC	-93.0	-	-86.2	0	0	0
SMILES	CtBP-E1A inh	L3MBTL1 block	Six1-Eya2 inh	Eya2 phos inh	MBNL1-CUG inh	CBFb RUNX1 block
CCn1c(C)cc(C(=O)COC(=O)CNC(=O)c2ccco2)c1C	0	-	0	-	-	-
CCOc1ccc(NC(=O)CC(NCc2ccccn2)C(=O)O)cc1 (stereo not drawn)	-92	-	-90	0	0	?
CN1CCN(C(=O)c2cccc(-c3ccc4nncn4c3)c2)CC1	0	-	0	-	-	-
CCNC(=S)NNC(=O)c1ccccn1	-95.9	3.55µM	-95.3	0	0[11.5 µM]	0
COc1ccc(Cc2nnc(SCC(=O)Nc3ccccc3C#N)o2)cc1	0	-	0	0	0	-
COc1ccc(NC(C)(C)c2nnnn2-c2c(C)cccc2C)cc1	0	0	0	0	-	0
